High-throughput results deposited in PubChem by National Center for Advancing Translational Sciences (NCATS).
HCMV inh: human cytomegalovirus inhibition. HFF cells, HCMV-luciferase reporter, 72 h; hits give low values. activity change, negative = inhibition, % at 57.5 µM. actives 4.5% (n = 410,000); in the data active = activity change below about -60%; inconclusive = no clear call, values can overlap the other calls; inactive = above about -39%
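Compounds were evaluated in HFFs infected with an HCMV luciferase reporter virus (MOI 1 PFU/cell). Luciferase in lysates collected 72 h post infection served as the replication measure.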
Sm TGR inh: inhibitors of Schistosoma mansoni thioredoxin glutathione reductase; Q962Y6; purified TGR, DTNB reduction, TNB absorbance 405 nm; Potency, µM (highest dose often 114 µM), for inactives: at the highest dose activity change, negative = inhibition, actives largely listed as inhibitors; actives 3% (n = 360,000); also: potency is read from the fitted curve at half-maximal effect; nearly all actives have a fitted effect of over 60% in size
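TGR 20 nM + NADPH 100 uM (dispensed conc.), cpd preinc 15 min RT; start with NADPH (500 uM addition) then DTNB (15 mM addition). Kinetic TNB absorbance, 405 nm filter. Four-parameter Hill fit across titration.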
Vaccinia mCherry: inhibitors of vaccinia virus infection (mCherry reporter signal). Vaccinia virus mCherry reporter infection, fluorescence. Potency, µM (series often up to 36.5 µM), for inactives: at the top dose activity change, negative = inhibition, usual class: inhibitors. AID 720579. actives 0.63% (n = 310,000); calls by dose curve; tested in A549 cells; also: potency is read from the fitted curve at half-maximal effect; nearly all actives have a fitted effect of over 35% in size
FMDV antiviral: blocks foot and mouth disease virus. actives 1.2% (n = 410,000). FMDV antiviral cell-based qHTS. Potency, µM (doses to about 57.9 µM), inactives show at the top dose activity change, negative = inhibition, usual class: inhibitors; calls by dose curve; tested in HEK293T cells; also: read-out not given here; potency is read from the fitted curve at half-maximal effect; nearly all actives have a fitted effect of over 45% in size
HCV inhibitor: inhibitors of hepatitis C virus infection; Huh7.5.1 HCVcc-Cre infection, luciferase reporter, 44 h; Potency, µM (top dose mostly 41.8 µM), for the others: top-dose activity change, negative = inhibition, hits mostly inhibitors; actives 3.4% (n = 340,000); also: potency is read from the fitted curve at half-maximal effect
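Reporter virus HCVcc-Cre (~0.5 moi) infects cells exposed to compound; seeding density 1,000 cells/well with 4 h settling beforehand. Luminescence, 15 sec read, taken 44 h post-infection following a 15 min RT substrate incubation.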
VACV Venus inh: vaccinia inhibition (Venus reporter); actives 0.46% (n = 330,000); Vaccinia virus Venus reporter expression, fluorescence; Potency, µM (top dose mostly 36.5 µM), for the others: at the highest dose activity change, negative = inhibition, usual class: inhibitors; AID 720580; calls by dose curve; tested in A549 cells; also: potency is read from the fitted curve at half-maximal effect; nearly all actives have a fitted effect of over 30% in size
* hit, by the source's call; i = inactive; ? = inconclusive; · = no result given; ! = not confirmed by another sample. An excerpt weighted towards active compounds, which were near 9.3% of everything screened. Unless noted, calls follow the shape of the dose curve; as a rule, active = well fitted curve in the direction sought with a large enough effect; inconclusive = small, poorly fitted or top-dose-only effect, or another doubt; inactive = no such curve, though single readings can be large; an effect the other way counts as inactive or inconclusive. % is scaled to controls: 0 for no effect and ±100 for the full control effect.

SMILES	HCMV inh	Sm TGR inh	Vaccinia mCherry	FMDV antiviral	HCV inhibitor	VACV Venus inh
O=C(Nc1nc2cc3c(cc2s1)OCO3)C1=COCCO1	-71*	-4%	?	-83%	?	-26%
O=C1c2ccccc2NC(c2cccc(O)c2)N1Cc1ccco1 (stereo not given)	0	32µM*	i	-13%	-1%	-8%
CC(C)n1cc(-c2nc(C(=O)NN)cs2)c(=O)n(Cc2ccccc2)c1=O	-68*	-1%	-23%	-15%	?	-14%
CCCCn1c(=O)[nH]c(=O)c2c1nc(Cn1ncc(Cl)c(Cl)c1=O)n2CCC	-100*	18µM*	?	?	10µM*	?
Fc1ccc(CNC(=S)Nc2cccc(C(F)(F)F)c2)cc1	-36	-14%	-6%	-49%	?	?
COC(=O)Nc1c(C(=O)OC)cc(OC)c(OC)c1OC	0	3%	·	-1%	19%	-11%
Cc1nc2ccccc2c2oc(C(=O)NC3CC3)cc12	-36	3%	-2%	-18%	-29%	-4%
CCCNC(=O)c1sc2c(c1C(=O)Nc1ccccn1)CCCC2	?	12%	-19%	-27%	10µM*	-11%
O=C(Nc1cccnc1)c1ccc([N+](=O)[O-])s1	-84*	-35%	·	-12%	?	·
COC(=O)CN1C(C(=O)c2ccccc2)=C(OC(=O)c2ccc(F)cc2)c2ccccc2S1(=O)=O	-11	-13%	-18%	-21%	·	-18%
Cc1ccc(C(=O)Nc2nc(-c3ccccn3)cs2)s1	-100*	-1%	·	-13%	?	·
CCCCCC1CCC(C(=O)NCCN2CCOCC2)CC1 (stereo not given)	-24	10%	-22%	-15%	-21%	-12%
CCCCCCN(C(=O)CCCCCN1C(=O)NC(c2ccccc2)C(C(=O)OCc2ccccc2)=C1C)C(C(=O)NCCCC)c1ccc(OCC(=O)OC)c(C(=O)OC)c1 (stereo not given)	-98*	0%	·	·	·	·
COc1cc(OC)cc(C(=O)NCC(=O)N2CC=C(c3ccccc3)CC2)c1	-5	-2%	?	-10%	?	?
O=C(c1cnn2c(C(F)(F)F)cc(-c3ccc(F)cc3)nc12)N1CCc2ccccc2C1	-72*	2%	i	-8%	?	-7%
N#CCCN(C(=O)COC(=O)CCC(=O)c1ccc(F)cc1)c1ccccc1	0	40µM*	·	-1%	0%	·
S=c1nc(COc2ccccc2)[nH]c2ccccc12	54	-21%	-11%	5%	-9%	-21%
OC(c1ccccc1)(c1ccccc1)C1CCN(CCCOc2ccc(C(F)(F)F)cc2)CC1	-81*	·	·	·	·	·
O=C(Nc1ccc(OC(F)(F)F)cc1)C1CCN(S(=O)(=O)c2ccc3[nH]c(=O)ccc3c2)CC1	-4	-3%	3%	?	·	6%
Cc1cc(C)cc(NC(=O)CSc2nnc(CNC(=O)c3ccco3)n2C)c1	2	1%	-9%	-6%	-7%	-2%
CCCCN(C)C(=O)c1[nH]c(C(F)(F)F)nc1-c1ccccc1	-15	·	-2%	-18%	·	4%
COc1ccc(-c2cc(OC(=O)c3cccc(Cl)c3)c3c(C)oc(C)c3c(=O)c2)cc1	-3	22µM*	-5%	-9%	·	23%
COc1ccccc1NC(=O)c1ccc(-n2cccn2)c([N+](=O)[O-])c1	-20	25µM*	i	-23%	-23%	-13%
Nc1nc(-c2cc(O)ccc2[N+](=O)[O-])cc(-c2ccccc2)c1[N+](=O)[O-]	-69*	?	-13%	-24%	?	-11%
O=C(Nc1nnc(Cc2ccccc2F)s1)c1ccccc1Cl	18	-13%	·	8%	7%	·
SMILES	HCMV inh	Sm TGR inh	Vaccinia mCherry	FMDV antiviral	HCV inhibitor	VACV Venus inh
O=C(NC1CCCc2ccccc21)c1ccccc1 (stereo not given)	?	6%	-16%	1%	14%	-22%
O=C(NCCC1=CCCCC1)c1ccc(Cl)c(S(=O)(=O)N2CCOCC2)c1	-66*	2%	·	?	?	·
CC(C)Oc1ccc(-c2nc(NCC3CCCO3)c3ccccc3n2)cc1 (stereo not given)	-78*	7%	-20%	?	11µM*	-5%
Cn1nc(-c2ccncc2)nc2c(=O)n(C)c(=O)nc1-2	·	·	0.89µM*	·	·	1µM*
C/C(N)=C(/C#N)C(=O)COC(=O)c1cccc(O)c1	-30	-5%	i	28%	5%	-17%
COc1ccc(NC(=S)N2CCc3ccccc3C2)cc1	39	-8%	-19%	105%	-2%	-14%
CCC(=O)N1CCN(c2ccc(-n3c(=O)ccc4cnc5ccc(-c6cnc7ccccc7c6)cc5c43)cc2C(F)(F)F)CC1	-83*	·	·	·	·	·
COc1ccccc1Nc1nc(-c2ccccc2)nc2ccccc12	?	19%	·	-8%	10µM*	·
Cc1ccc(C)c(OCCCCn2ccnc2)c1	?	3%	-18%	-9%	?	-14%
O=C(CNC(=S)NC(=O)c1cccs1)c1ccccc1	50	-3%	-14%	71%	2%	-8%
Cc1ccccc1-c1cc2c(c(OC3CCOC3)c1)OCCN(C(=O)Cn1cccn1)C2 (stereo not given)	·	·	i	2%	·	-10%
O=C(NC1CCCCC1)C1c2ccccc2OCC(=O)N1Cc1ccc2c(c1)OCO2 (stereo not given)	2	·	12%	5%	·	-2%
CCOC(=O)/C=C/C(=O)OCC(=O)Nc1c(Cl)cccc1Cl	-27	20µM*	-8%	-17%	5%	-5%
COc1ccc(-c2cc(C(F)F)n3ncc(C(=O)N4CCc5ccccc54)c3n2)cc1	21	11µM*	·	-17%	?	·
CCCc1nc(SCC(=O)N2CCCC2)c2ccccc2n1	-89*	9%	·	?	-2%	·
Cc1cc(Br)c2[nH]cc(CCNC(=O)c3ccco3)c2c1	-35	-34%	·	-21%	13µM*	·
Cc1ccc(-n2ncc3c2CCCC3NC(=O)CCC2=NNC(=O)CC2)cc1C (stereo not given)	-15	4%	-15%	-11%	-12%	-6%
CCOc1ccc(N2C(=O)c3[nH]nc(-c4ccccc4)c3C2c2ccc(O)c(OC)c2)cc1 (stereo not given)	-25	-2%	-13%	?	·	-12%
COc1ccc2cc(C(=O)/C=C/c3cc(OC)c(O)c(OC)c3)ccc2c1	-33	-35%	?	21%	?	321%
Cc1ncc2c(c1CNC(=O)/C=C/c1cccs1)CCN(C(=O)C1CCCO1)C2 (stereo not given)	·	·	-1%	-16%	·	-1%
